Laboratory results from PubChem BioAssay (NCATS).
Records with an inconclusive call do not appear. Calls of active or inactive are those of the source. Unless noted, calls come from the whole dose curve; as a rule, active = well fitted curve in the direction sought with a large enough effect; inconclusive = small, poorly fitted or top-dose-only effect, or another doubt; inactive = no such curve, though single readings can be large; an effect the other way counts as inactive or inconclusive.

Key:
[1] = target: Bile acid receptor (Homo sapiens) (UniProt Q96RI1); experiment: qHTS assay for small molecule agonists of farnesoid X receptor signaling (AID 588527; calls by dose curve;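 note: series mostly up to about 77 µM; 0% = vehicle basal and 100% = reference agonist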); conditions: HEK293T FXR-UAS-bla, beta-lactamase ratio, 16 h; activation: stronger effect = higher value
In short: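 Agonist-mode beta-lactamase reporter in GeneBLAzer FXR-UAS-bla HEK293T cells, titration up to 92 uM, 16 h exposure at 37 C, CCF4 fluorescence. Response scaled to DMSO (0%) and 100 uM chenodeoxycholic acid (100%), then Hill-fitted for EC50 and efficacy.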

[2] = target: Vitamin D3 receptor (Homo sapiens) (UniProt P11473); experiment: qHTS assay for small molecule antagonists of vitamin D receptor signaling (AID 588541; calls by dose curve;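 note: receptor activated by calcitriol during compound treatment; series mostly up to about 77 µM; % is set by controls: 0 for no effect and ±100 for the full control effect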)
In short: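 VDR-UAS-bla HEK293T cells (2000/well, 2% charcoal-stripped FBS) were treated with titrated compounds plus 1-alpha,25-dihydroxyvitamin D3 (50 nM or 3 nM final) for 16 h at 37 C. CCF4 beta-lactamase fluorescence was read; Hill fits gave IC50.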

[3] = target: Vitamin D3 receptor (Homo sapiens) (UniProt P11473); experiment: qHTS assay for small molecule agonists of vitamin D receptor signaling (AID 588543; calls by dose curve;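 note: 0% = DMSO basal and 100% = reference agonist control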)
In short: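 VDR-UAS-bla HEK293T cells, 2000/well, 2% charcoal-stripped FBS; compound titration 16 h at 37 C; CCF4 beta-lactamase ratio read. Normalized to 50 nM 1-alpha,25-dihydroxyvitamin D3 (100%) and DMSO; Hill fit gives EC50, efficacy.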

[4] = qHTS assay for small molecule agonists of retinoid X receptor alpha signaling (AID 588544; calls by dose curve;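 for activation: 0% = DMSO basal wells and 100% = reference agonist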); conditions: HEK293T RXRa-UAS-bla, beta-lactamase reporter, 18 h; 530 nm emission
[5] = target: Retinoic acid receptor RXR-alpha (Homo sapiens) (UniProt P19793); experiment: as above
[6] = target: Thyroid hormone receptor beta (Homo sapiens) (UniProt P10828); experiment: qHTS assay for small molecule agonists of thyroid hormone receptor beta signaling (AID 588545; calls by dose curve)
In short: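 Agonist activity was read as beta-lactamase CCF4 fluorescence (405 ex, 460/530 em), scaled between DMSO (0%) and 10 nM T3 (100%), then Hill-fitted for EC50 and efficacy. HEK 293 TR-UAS-bla cells in 2% charcoal/dextran FBS medium were exposed 18 h at 37 C.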

[7] = qHTS assay for small molecule antagonists of retinoid X receptor alpha signaling (AID 588546; active = well fitted inhibition curve with a large enough effect in the signal ratio, with a control signal flat, not every such curve was filed as active; the % refers to the signal ratio;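 note: cells stimulated with 9-cis-retinoic acid as agonist; % is set by controls: 0 for no effect and ±100 for the full control effect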); conditions: HEK293T RXRa-UAS-bla, beta-lactamase ratio, antagonist mode; measured here: W530 green channel, cytotoxicity proxy
In short: (§1)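 Beta-lactamase reporter inhibition, read as CCF4 fluorescence ratio (ex 405, em 460/530 nm) after 2 h at RT. HEK293T UAS-bla cells, 2500/well, were stimulated with 9-cis-RA at 500 or 100 nM final alongside test compound for 18 h at 37 C.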

[8] = target: Retinoic acid receptor RXR-alpha (Homo sapiens) (UniProt P19793); experiment: as above; conditions: HEK293T RXRa-UAS-bla, beta-lactamase ratio, antagonist mode
In short: as §1

[9] = qHTS assay for environmental chemicals that activate the Aryl hydrocarbon Receptor (AhR) signaling pathway (AID 651777); conditions: 1A2-DRE human hepatoma cells, luciferase, 24 h; activation: stronger effect = higher value; note: % of control where 0% means no effect; nearly all actives have a fitted effect of over 15% in size
In short: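 Reporter gene assay: hepatoma cells with DRE/CYP1A2-luciferase, 24 hr compound incubation at 37 C, 5% CO2, luminescence after One-Glo (30 min, RT).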

[10] = target: Peroxisome proliferator-activated receptor alpha (Homo sapiens) (UniProt Q07869); experiment: qHTS assay for small molecule agonists of the peroxisome proliferator-activated receptor alpha (PPARalpha) signaling pathway (AID 651778); conditions: PathHunter PPARalpha complementation, chemiluminescence, 6 h; max response: stronger effect = higher value; note: % of control where 0% means no effect
In short: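 Cells plated at 2,000/well and held overnight at 37 C, 5% CO2, then compound added by pin tool for 6 hr; after PathHunter detection reagent and 60 min at room temperature, chemiluminescence from enzyme complementation was read.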

[11] = qHTS assay for small molecule agonists of the antioxidant response element (ARE) signaling pathway measured by Nrf2-dependant transcriptional activity (AID 720636; active = well fitted curve in the direction sought with a large enough effect in the repeat runs; an effect the other way counts as inactive or inconclusive;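 note: HepG2 cells with an ARE-driven luciferase reporter; % of control where 0% means no effect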)
In short: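 Nrf2-dependent transcription is measured in ARE-luc HepG2 cells: compound is applied for 16 hr at 37 C after a 6 hr attachment period, and luciferase activity is quantified by luminescence using ONE-Glo.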

[12] = qHTS assay for small molecule agonists of the antioxidant response element (ARE) signaling pathway measured by Nrf2-dependant transcriptional activity - cell viability counter screen (AID 720653; active = well fitted curve in the direction sought with a large enough effect in the repeat runs; an effect the other way counts as inactive or inconclusive; note: % is set by controls: 0 for no effect and ±100 for the full control effect); conditions: ARE-bla HepG2 viability, CellTiter-Glo ATP luminescence, 16 h; max response: stronger effect = lower value
In short: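 ARE-bla HepG2 cells (2,000/well) rested 5 hrs at 37C/5% CO2, then exposed to compounds in DMSO for 16 hrs. Viability was read in the same wells as intracellular ATP by luminescence, 30 min at room temperature after reagent addition.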

[13] = qHTS assay for cell viability of HEK293 cells (AID 743288); conditions: ATP luminescence (CellTiter-Glo), 18 h; max response: stronger effect = lower value; note: % is set by controls: 0 for no effect and ±100 for the full control effect; nearly all actives have a fitted effect of over 50% in size
In short: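 Steps: plate 2,000 parental HEK293 cells per well; incubate ≥5 h, 37 C; add compounds in DMSO; incubate 18 h, 37 C; add CellTiter-Glo; wait 30 min at room temperature; read luminescence.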

[14] = target: Nuclear receptor subfamily 1 group I member 2 (Rattus norvegicus) (UniProt Q9R1A7); experiment: qHTS assay for small molecule activators of the rat pregnane X receptor (rPXR) signaling pathway (AID 651751; call rule not given here; note: 0% is about no effect); conditions: rPXR reporter cells, luciferase (One-Glo), 24 h
[15] = target: Peroxisome proliferator-activated receptor delta (Homo sapiens) (UniProt Q03181); experiment: qHTS assay for small molecule agonists of peroxisome proliferator-activated receptor delta signaling (AID 588534; calls by dose curve;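 note: 0% = DMSO basal wells and 100% = positive control agonist at 10 µM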)
In short: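 Agonist-mode qHTS; reporter cells, 5 hrs 37 C pre-incubation; compound titration, 18 hrs 37 C; CCF4 dye, 2 hrs RT; fluorescence read. EC50/efficacy via Hill fit.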

[16] = qHTS assay for small molecule antagonists of peroxisome proliferator-activated receptor delta signaling (AID 588535; active = well fitted inhibition curve with a large enough effect in the signal ratio, with a control signal flat, not every such curve was filed as active; the % refers to the signal ratio;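 for max response: cells co-treated with a PPAR-delta agonist as stimulator during compound exposure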); conditions: HEK293T PPARd-UAS-bla, beta-lactamase FRET ratio, 18 h; 460 nm channel
In short: (§2)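 Inhibition of PPAR-delta response element-driven beta-lactamase expression is measured in HEK293T cells exposed to a compound titration series for 18 hrs at 37 C. Half-maximal inhibition comes from Hill equation fitting.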

[17] = target: Peroxisome proliferator-activated receptor delta (Homo sapiens) (UniProt Q03181); experiment: as above
In short: as §2

[18] = qHTS assay for small molecule activators of the nuclear factor-kappa B (NF-kB) signaling pathway (AID 651749; active = well fitted activation curve with a large enough effect in the signal ratio; the % refers to the signal ratio; note: series mostly up to about 77 µM; % of control where 0% means no effect); conditions: NF-kB-bla ME-180 cells, beta-lactamase FRET ratio, 16 h; activation: stronger effect = higher value
In short: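 Human ME-180 cervical cells with an NF-kB-bla construct; compounds added via 23 nL pin transfer, DMSO as vehicle; incubation 16 hr. Reporter activity measured by FRET disruption.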

[19] = qHTS assay for cell viability of the p53RE-bla HCT-116 cell line (AID 743292); note: % is set by controls: 0 for no effect and ±100 for the full control effect; nearly all actives have a fitted effect of over 55% in size
In short: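 ATP-based luminescence, 16 h compound exposure at 37 C, p53RE-bla HCT-116 cells at 4,000/well.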

[20] = qHTS assay for small molecule activators of the p53 signaling pathway (AID 651743; active = well fitted activation curve with a large enough effect in the signal ratio, not every such curve was filed as active; the % refers to the signal ratio; note: series mostly up to about 92 µM; % of control where 0% means no effect); conditions: HCT-116 p53RE-bla, beta-lactamase FRET ratio, 16 h; activation: stronger effect = higher value
In short: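 Agonist-mode quantitative HTS in HCT-116 cells carrying a p53-response-element beta-lactamase reporter; 16 h compound treatment at 37 C, then FRET substrate loading for 2 h at room temperature and fluorescence read.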

Thyroid hormone receptor beta (Homo sapiens), sequence (P10828 whole entry, looked up): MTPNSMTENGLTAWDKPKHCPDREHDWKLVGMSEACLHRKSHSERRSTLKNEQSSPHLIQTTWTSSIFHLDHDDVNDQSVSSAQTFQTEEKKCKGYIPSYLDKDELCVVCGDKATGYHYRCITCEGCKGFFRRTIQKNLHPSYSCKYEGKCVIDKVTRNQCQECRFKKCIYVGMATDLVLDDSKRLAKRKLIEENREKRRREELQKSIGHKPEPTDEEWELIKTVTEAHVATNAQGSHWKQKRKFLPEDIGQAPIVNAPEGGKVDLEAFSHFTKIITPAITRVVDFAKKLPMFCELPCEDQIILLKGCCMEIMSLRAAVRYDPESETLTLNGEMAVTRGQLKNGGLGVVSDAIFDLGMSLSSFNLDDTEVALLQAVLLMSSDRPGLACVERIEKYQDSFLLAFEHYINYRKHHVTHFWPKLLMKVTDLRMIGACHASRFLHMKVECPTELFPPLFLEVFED
Peroxisome proliferator-activated receptor delta (Homo sapiens), sequence (Q03181 whole entry, looked up): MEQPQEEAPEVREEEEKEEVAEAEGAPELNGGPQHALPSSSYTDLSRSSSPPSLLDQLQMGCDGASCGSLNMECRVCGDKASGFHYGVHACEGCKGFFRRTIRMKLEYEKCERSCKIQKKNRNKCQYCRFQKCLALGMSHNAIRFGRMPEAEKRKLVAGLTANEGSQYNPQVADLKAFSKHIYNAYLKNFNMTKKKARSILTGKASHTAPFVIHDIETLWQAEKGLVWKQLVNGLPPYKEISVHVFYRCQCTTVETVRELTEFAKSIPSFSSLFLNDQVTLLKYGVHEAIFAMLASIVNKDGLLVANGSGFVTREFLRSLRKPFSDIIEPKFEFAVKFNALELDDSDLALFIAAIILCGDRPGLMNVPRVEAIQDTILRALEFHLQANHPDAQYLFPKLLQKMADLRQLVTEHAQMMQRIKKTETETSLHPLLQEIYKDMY
Nuclear receptor subfamily 1 group I member 2 (Rattus norvegicus), sequence (Q9R1A7 whole entry, looked up): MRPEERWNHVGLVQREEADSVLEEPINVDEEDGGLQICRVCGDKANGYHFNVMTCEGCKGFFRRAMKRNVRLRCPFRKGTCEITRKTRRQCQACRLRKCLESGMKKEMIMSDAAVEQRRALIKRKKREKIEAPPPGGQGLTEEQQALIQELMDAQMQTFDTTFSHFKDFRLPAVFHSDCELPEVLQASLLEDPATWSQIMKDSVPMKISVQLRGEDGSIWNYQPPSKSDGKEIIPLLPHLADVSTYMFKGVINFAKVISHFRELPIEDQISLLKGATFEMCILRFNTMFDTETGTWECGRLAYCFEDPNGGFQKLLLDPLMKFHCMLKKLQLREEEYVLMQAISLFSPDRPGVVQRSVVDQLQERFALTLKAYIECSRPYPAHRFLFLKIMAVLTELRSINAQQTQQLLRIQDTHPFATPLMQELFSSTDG
Vitamin D3 receptor (Homo sapiens), sequence (P11473 whole entry, looked up): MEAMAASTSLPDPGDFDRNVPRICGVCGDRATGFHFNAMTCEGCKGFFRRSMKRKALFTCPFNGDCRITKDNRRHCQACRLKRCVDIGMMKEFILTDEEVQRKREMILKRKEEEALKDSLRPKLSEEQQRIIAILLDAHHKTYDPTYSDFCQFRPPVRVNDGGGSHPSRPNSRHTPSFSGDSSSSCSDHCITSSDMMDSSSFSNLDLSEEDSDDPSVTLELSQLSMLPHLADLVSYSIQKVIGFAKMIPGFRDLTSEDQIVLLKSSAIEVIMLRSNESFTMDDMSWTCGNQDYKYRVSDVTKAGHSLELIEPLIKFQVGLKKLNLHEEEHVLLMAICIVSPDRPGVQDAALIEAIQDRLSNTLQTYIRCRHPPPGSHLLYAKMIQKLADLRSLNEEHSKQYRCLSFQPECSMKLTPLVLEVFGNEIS
Peroxisome proliferator-activated receptor alpha (Homo sapiens), sequence (Q07869 whole entry, looked up): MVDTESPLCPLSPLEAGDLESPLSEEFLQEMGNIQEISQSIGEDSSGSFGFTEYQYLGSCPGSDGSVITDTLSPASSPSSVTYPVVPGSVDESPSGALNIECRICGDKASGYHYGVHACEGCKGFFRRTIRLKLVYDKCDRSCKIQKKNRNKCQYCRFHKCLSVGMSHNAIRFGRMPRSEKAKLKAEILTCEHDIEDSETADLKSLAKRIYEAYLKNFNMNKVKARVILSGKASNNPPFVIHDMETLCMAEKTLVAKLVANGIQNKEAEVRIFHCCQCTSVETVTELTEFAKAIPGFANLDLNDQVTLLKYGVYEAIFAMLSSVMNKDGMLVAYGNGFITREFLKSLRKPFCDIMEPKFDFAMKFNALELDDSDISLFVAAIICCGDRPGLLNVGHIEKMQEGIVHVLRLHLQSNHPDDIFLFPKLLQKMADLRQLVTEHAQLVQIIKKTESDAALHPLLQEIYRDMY
Retinoic acid receptor RXR-alpha (Homo sapiens), sequence (P19793 whole entry, looked up): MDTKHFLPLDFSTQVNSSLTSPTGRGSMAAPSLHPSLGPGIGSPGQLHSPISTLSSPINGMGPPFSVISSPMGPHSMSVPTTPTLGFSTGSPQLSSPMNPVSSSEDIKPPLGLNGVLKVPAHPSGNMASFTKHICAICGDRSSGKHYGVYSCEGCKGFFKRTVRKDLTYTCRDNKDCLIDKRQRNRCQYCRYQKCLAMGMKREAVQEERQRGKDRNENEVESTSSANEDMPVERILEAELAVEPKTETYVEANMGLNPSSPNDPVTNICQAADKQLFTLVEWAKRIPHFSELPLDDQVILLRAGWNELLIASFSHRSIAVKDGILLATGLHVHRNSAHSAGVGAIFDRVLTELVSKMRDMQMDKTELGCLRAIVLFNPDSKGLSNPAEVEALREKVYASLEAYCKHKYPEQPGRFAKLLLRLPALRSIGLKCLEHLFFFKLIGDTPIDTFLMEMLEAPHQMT
Bile acid receptor (Homo sapiens), sequence (Q96RI1 whole entry, looked up): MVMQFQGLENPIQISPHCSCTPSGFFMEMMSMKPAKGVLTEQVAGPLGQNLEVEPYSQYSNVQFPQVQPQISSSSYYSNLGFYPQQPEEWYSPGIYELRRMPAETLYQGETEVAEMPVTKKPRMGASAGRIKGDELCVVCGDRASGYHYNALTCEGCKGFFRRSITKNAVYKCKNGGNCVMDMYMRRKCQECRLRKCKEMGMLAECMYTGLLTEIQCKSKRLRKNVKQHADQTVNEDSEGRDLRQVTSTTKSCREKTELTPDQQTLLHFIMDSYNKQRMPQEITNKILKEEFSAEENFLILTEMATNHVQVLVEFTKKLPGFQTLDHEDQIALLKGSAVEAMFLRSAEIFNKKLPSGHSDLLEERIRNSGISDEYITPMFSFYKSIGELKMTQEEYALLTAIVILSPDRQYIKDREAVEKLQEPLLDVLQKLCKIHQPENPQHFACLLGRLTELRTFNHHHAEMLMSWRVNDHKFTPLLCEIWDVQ

ClCc1ccccc1Cl
-6.52%: max response [7]
inactive: activation [1] -0.339% | Potency [2] | outcome [3] | Potency [5] | Potency [6] | max response [8] 0.106% | activation [9] 0.685% | max response [10] 1.31% | Potency [11] | max response [12] -2.98% | max response [13] -1.39% | max response [14] -0.702%
-22.8%: max response [4]

CCC(C)(C)c1cc(-n2nc3ccccc3n2)c(O)c(C(C)(C)CC)c1
-14%: max response [7]
-9.56%: max response [16]
inactive: outcome [15] | Potency [17] | Potency [2] | outcome [3] | Potency [5] | Potency [6] | max response [8] 11.8% | activation [18] -0.182% | activation [9] 0.0202% | max response [10] 0.0334% | max response [12] -12.9% | max response [13] -9.99% | Potency [19] | max response [14] -0.463%
-3.41%: max response [4]

N#CN=C1SCCN1Cc1ccc(Cl)nc1
6.15%: max response [4]
inactive: outcome [15] | Potency [17] | Potency [5] | Potency [6] | max response [8] -3.64% | activation [20] 1.82% | activation [18] -0.492% | activation [9] 1.96% | max response [10] -1.13% | Potency [11] | max response [12] -4.44% | max response [13] 1.43% | Potency [19] | max response [14] 2.62%
8.04%: max response [16]
-7.22%: max response [7]

COC(=O)N(C(=O)N1COC2(C(=O)OC)Cc3cc(Cl)ccc3C2=N1)c1ccc(OC(F)(F)F)cc1 (stereo not given)
21%: max response [16]
inactive: Potency [17] | Potency [2] | outcome [3] | activation [20] -1.52% | activation [9] 2.68% | max response [10] -1.75% | Potency [11] | max response [12] -4.11% | max response [13] -21.9% | Potency [19]

C=C(C)C(=O)OCC(CC)CCCC (stereo not given)
inactive: Potency [2] | Potency [5] | Potency [6] | max response [8] -2.17% | activation [20] -3.24% | activation [18] -0.248% | activation [9] 1.05% | max response [10] 5.11% | Potency [11] | max response [12] -12.5% | Potency [19] | max response [14] -1.07%
-20.3%: max response [4]
-12.9%: max response [7]

CC(C)=C[C@@H]1[C@@H](C(=O)OCN2C(=O)C3=C(CCCC3)C2=O)C1(C)C
-15.3%: max response [7]
inactive: Potency [2] | Potency [6] | max response [8] 18% | activation [20] 11.9% | activation [9] -1.3% | max response [10] -0.573% | Potency [11] | max response [12] -22.2% | Potency [19] | max response [14] 4.94%

O=[N+]([O-])c1ccc2ccc3cccc4ccc1c2c34
19.4%: max response [4]
inactive: activation [1] -3.28% | outcome [3] | Potency [5] | Potency [6] | activation [9] 2.13% | max response [10] -0.269% | max response [12] -9.82% | max response [13] -25% | Potency [19] | max response [14] 3%
